The source of these data is PubChem BioAssay (NCI).

Test systems include T-47D breast; BT-549 breast; MDA-MB-435 melanoma; SW-620 colon; MCF7 breast; HCT-116 colon; HCC-2998 colon; KM12 colon; MDA-MB-468 breast.
What all share (assay): NCI-60 one-dose screen, 48 h (100 = growth as untreated, 0 = no growth, -100 = all killed)
What all share (details): 10 µM

This is part of a sample that, as a whole, favours compounds with a hit. Of some 83,000 tested, about 20% had one in any assay.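 Note: values are percent growth. 100 is the growth of untreated cells, values between 100 and 0 indicate rising inhibition; between -100 and 0 indicates cell death.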 Unmarked numbers belong to inactive results. Calls of active or inactive are those of the source. The calls were made as follows: active = growth percent below 10; inactive = the rest.

`C/C(=C\CC/C=C(\C)CC/C=C(\C)CC[C@@H](O)C(C)(C)O)CC/C=C(\C)CC[C@@H](O)C(C)(C)O`: the growth is 6.38% (active) with T-47D breast; 8.56% (active) in the assay on BT-549 breast; 39.5% in the assay on MDA-MB-435 melanoma; 43% in the assay with SW-620 colon; 13.8% in the assay on MCF7 breast; 10% with HCT-116 colon. Further, the results for the growth in the assay on HCC-2998 colon, in the assay with KM12 colon and in the assay on MDA-MB-468 breast were 31.7%, 25.5% and 0.844% (active), respectively.
For `COc1ccc2nc(Cl)c(-c3cc(-c4ccccc4)nc(N)n3)cc2c1`, the growth was 30.6% with T-47D breast; -11.1% (active) with BT-549 breast; 45.5% in the assay with MDA-MB-435 melanoma; -60.2% (active) in the assay with SW-620 colon; 4.28% (active) in the assay on MCF7 breast; -92.1% (active) with HCT-116 colon. For the same compound, the growth with HCC-2998 colon is 62.6%; with KM12 colon it was -0.39% (active); with MDA-MB-468 breast it was 14.9%.
Consider `Cn1cc(-c2cc(N)n3nc(-c4c[nH]c5ccc(Br)cc45)cc3n2)c2cc(Br)cnc21`, for which the growth with T-47D breast was -74.7% (active); in the assay with BT-549 breast it was -75.4% (active); with MDA-MB-435 melanoma, -46.3% (active); in the assay with SW-620 colon, -71.2% (active); in the assay with MCF7 breast, -79.5% (active); in the assay with HCT-116 colon it was -69.6% (active). The figures for the growth with HCC-2998 colon, in the assay with KM12 colon and in the assay with MDA-MB-468 breast were -98.1% (active), -73.1% (active) and -98.3% (active), respectively.
As to `O=C(CSc1nnc(-c2c[nH]c3ccccc23)n1-c1ccccc1)Nc1ccc(C(=O)/C=C/c2cccc([N+](=O)[O-])c2)cc1`, the growth in the assay on T-47D breast was 57.5%; in the assay with BT-549 breast, 93.5%; with MDA-MB-435 melanoma it was 98.9%; in the assay with SW-620 colon, 101%; with MCF7 breast, -6.63% (active); in the assay with HCT-116 colon it was -54% (active). The growth is 62.7% in the assay with HCC-2998 colon, 88.7% with KM12 colon and 75.4% in the assay with MDA-MB-468 breast.
As to `CC(=O)c1ccc(NC(=O)NCn2c(=O)[nH]c3ccccc3c2=O)cc1`, the growth in the assay on T-47D breast was 83%; in the assay with BT-549 breast, 159%; in the assay on MDA-MB-435 melanoma it was 99.6%; in the assay on SW-620 colon it was 101%; with MCF7 breast, 83%; with HCT-116 colon it was 110%. For the same compound, the growth was 112% with HCC-2998 colon, 103% with KM12 colon and 92% in the assay on MDA-MB-468 breast.
